Measurements as given in PubChem BioAssay (EPA / NIEHS).
The source made the active and inactive calls. How the source made its calls: active means hit-call score of the fitted dose curve at least 0.9, where 1 is the maximum; inactive means score below 0.9.

Key:
[1] = ATG_GRE_CIS: Attagene CIS-FACTORIAL HepG2 Assay for human Glucocorticoid Response Elements (GRE) (AID 2282947); conditions: HepG2 GRE cis-reporter, Attagene multiplex mRNA; actives raise or lower the signal
Method in brief: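 Multiplexed cis-reporter mRNA induction, HepG2, 24 h post-dose. RT-PCR, FAM-labelled, HpaI-digested amplicons by CE. Bidirectional fit vs DMSO.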

[2] = ATG_ISRE_CIS: Attagene CIS-FACTORIAL HepG2 Assay for human Interferon Regulatory Factor 1 (IRF1) binding to an Interferon-Stimulated Response Element (ISRE) (AID 2282948); conditions: HepG2 ISRE cis-reporter (Attagene), mRNA transcription readout; actives raise or lower the signal
Method in brief: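 Read-out: fluorescent RT-PCR products resolved by capillary electrophoresis, reporting endogenous transcription factor activity via ISRE-driven reporter mRNA in transfected HepG2 cells dosed for 24 h; gain or loss fitted relative to DMSO.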

[3] = ATG_M_32_CIS: Attagene CIS-FACTORIAL HepG2 Assay for M32 Transcription Factor (Internal Marker) (AID 2282949); conditions: HepG2 Attagene cis-factorial M32 reporter, mRNA; actives raise or lower the signal;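 further: background control marker of the multiplexed CIS panel rather than a real target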
Method in brief: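 Using DMSO as baseline, bidirectional curve fits were applied to reporter mRNA signals. These came from transiently transfected HepG2 cells exposed for 24 h, with RNA analysed by RT-PCR, FAM primer extension, HpaI digestion and CE.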

[4] = ATG_M_06_CIS: Attagene CIS-FACTORIAL HepG2 Assay for M06 Transcription Factor (Internal Marker) (AID 2282950); conditions: HepG2 Attagene CIS-FACTORIAL M06 internal marker reporter; actives raise or lower the signal
Method in brief: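 One of many multiplexed endpoints: HepG2 reporter mRNA after 24 h dosing, detected by RT-PCR and capillary electrophoresis fluorescence; gain or loss of signal analysed against DMSO.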

[5] = target: Hypoxia-inducible factor 1-alpha (Homo sapiens) (UniProt Q16665); assay: ATG_HIF1a_CIS: Attagene CIS-FACTORIAL HepG2 Assay for human Hypoxia Inducible Factor 1 (HIF1A) (AID 2282951); conditions: HepG2 Attagene cis-factorial HIF1a reporter transcription; actives raise or lower the signal
Chain of Hypoxia-inducible factor 1-alpha (Homo sapiens) (Q16665 whole entry, looked up): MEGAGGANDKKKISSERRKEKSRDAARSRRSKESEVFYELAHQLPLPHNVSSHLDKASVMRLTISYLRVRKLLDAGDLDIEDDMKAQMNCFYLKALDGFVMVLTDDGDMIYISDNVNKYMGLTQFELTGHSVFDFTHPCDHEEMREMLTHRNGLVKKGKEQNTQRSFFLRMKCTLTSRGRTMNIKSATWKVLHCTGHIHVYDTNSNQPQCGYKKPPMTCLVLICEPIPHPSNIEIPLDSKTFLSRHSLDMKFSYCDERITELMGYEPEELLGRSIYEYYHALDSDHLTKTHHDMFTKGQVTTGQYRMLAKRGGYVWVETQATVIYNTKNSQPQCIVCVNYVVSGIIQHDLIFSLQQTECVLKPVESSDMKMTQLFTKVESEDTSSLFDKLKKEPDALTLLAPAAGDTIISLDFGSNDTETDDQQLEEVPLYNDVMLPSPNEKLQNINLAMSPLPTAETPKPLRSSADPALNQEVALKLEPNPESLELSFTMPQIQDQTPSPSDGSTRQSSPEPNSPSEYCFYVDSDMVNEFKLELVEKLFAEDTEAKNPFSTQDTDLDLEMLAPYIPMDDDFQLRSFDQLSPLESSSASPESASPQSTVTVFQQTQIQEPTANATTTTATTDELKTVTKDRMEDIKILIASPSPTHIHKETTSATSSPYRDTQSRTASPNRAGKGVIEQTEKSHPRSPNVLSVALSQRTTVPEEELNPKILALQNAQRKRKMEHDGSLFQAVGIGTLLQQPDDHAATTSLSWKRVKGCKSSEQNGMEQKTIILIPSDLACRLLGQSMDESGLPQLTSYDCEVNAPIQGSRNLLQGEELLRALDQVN
Method in brief: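 HepG2 cells transiently transfected with multiple cis-regulated reporter transcription units measure endogenous transcription factor activity. After 24 h exposure, reporter mRNA is quantified by RT-PCR with 6-FAM labelling, HpaI digestion and capillary electrophoresis. Bidirectional fitting against DMSO.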

[6] = target: Hepatocyte nuclear factor 6 (Homo sapiens) (UniProt Q9UBC0); assay: ATG_HNF6_CIS: Attagene CIS-FACTORIAL HepG2 Assay for human Hepatocyte Nuclear Factor 6 (HNF6) (AID 2282952); conditions: HepG2 Attagene cis-factorial HNF6 reporter transcription; actives raise or lower the signal
Chain of Hepatocyte nuclear factor 6 (Homo sapiens) (Q9UBC0 whole entry, looked up, the tested form may be a part): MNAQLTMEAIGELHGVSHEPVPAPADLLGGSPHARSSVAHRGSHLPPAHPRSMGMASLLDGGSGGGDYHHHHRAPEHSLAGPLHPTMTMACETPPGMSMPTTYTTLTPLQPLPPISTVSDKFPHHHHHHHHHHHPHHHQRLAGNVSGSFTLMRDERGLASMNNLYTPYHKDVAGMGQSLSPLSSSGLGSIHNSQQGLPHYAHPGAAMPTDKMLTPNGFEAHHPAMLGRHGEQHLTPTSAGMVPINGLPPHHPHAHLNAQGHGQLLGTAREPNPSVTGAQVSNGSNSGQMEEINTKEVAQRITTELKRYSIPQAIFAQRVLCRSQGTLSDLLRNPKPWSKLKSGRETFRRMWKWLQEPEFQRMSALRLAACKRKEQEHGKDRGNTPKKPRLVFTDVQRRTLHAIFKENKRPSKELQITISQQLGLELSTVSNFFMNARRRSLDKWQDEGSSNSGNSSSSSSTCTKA
Method in brief: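 Readout: fluorescent reporter-transcript fragments resolved by capillary electrophoresis after RT-PCR, reflecting endogenous factor activity in transfected HepG2. Exposure 24 h. Gain or loss of signal fitted bidirectionally against DMSO.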

[7] = target: Heat shock factor protein 1 (Homo sapiens) (UniProt Q00613); assay: ATG_HSE_CIS: Attagene CIS-FACTORIAL HepG2 Assay for human Heat Shock Transcription Factor 1 (HSE) (AID 2282953); conditions: HepG2 HSE cis-reporter, Attagene RNA transcription; actives raise or lower the signal
Chain of Heat shock factor protein 1 (Homo sapiens) (Q00613 whole entry, looked up): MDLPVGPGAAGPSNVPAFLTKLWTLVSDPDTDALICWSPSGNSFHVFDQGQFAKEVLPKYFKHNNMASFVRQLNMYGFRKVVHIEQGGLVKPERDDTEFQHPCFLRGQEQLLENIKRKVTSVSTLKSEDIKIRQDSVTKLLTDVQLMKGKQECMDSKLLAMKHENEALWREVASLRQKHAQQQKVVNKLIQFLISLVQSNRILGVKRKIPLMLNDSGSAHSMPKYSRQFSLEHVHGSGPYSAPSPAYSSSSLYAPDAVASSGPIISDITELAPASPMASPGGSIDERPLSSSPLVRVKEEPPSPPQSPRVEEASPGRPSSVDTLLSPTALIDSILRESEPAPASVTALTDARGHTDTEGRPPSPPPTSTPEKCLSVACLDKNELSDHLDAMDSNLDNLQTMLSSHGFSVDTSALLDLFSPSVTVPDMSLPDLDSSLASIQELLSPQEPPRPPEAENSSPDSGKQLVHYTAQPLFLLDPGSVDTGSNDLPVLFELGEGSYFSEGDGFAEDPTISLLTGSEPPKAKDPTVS
Method in brief: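 Using HepG2 with transfected cis-driven reporter constructs, compound effects on endogenous factor activity are scored as reporter mRNA change at 24 h. Detection: RT-PCR, HpaI digestion, capillary electrophoresis; bidirectional fitting to DMSO.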

[8] = ATG_MRE_CIS: Attagene CIS-FACTORIAL HepG2 Assay for human Metal Responsive Element (MRE) (AID 2282954); conditions: HepG2 MRE cis-reporter transcription, Attagene multiplex; actives raise or lower the signal
Method in brief: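 Multiplexed cis-reporter assay in human HepG2 liver cells, 24 h incubation with test chemical. Reporter transcripts measured by RT-PCR and capillary electrophoresis; values from bidirectional curve fitting versus DMSO.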

[9] = ATG_PBREM_CIS: Attagene CIS-FACTORIAL HepG2 Assay for human Phenobarbital-responsive Enhancer Module (PBREM) (AID 2282955); conditions: HepG2 PBREM cis-reporter, Attagene multiplexed transcription; actives raise or lower the signal
Method in brief: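 HepG2 cells transiently transfected with multiple cis-regulated reporter units measure endogenous transcription factor activity; 24 h compound exposure. Reporter mRNA quantified by RT-PCR, fluorescent labelling, HpaI digestion and capillary electrophoresis; bidirectional fit versus DMSO.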

| Structure (SMILES) | outcome [1] | outcome [2] | outcome [3] | outcome [4] | outcome [5] | outcome [6] | outcome [7] | outcome [8] | outcome [9] | AC50 [8] | AC50 [1] | AC50 [2] | AC50 [6] | AC50 [9] |
| --- | --- | --- | --- | --- | --- | --- | --- | --- | --- | --- | --- | --- | --- | --- |
| CCOCCOCCOCC | inactive | inactive | inactive | inactive | inactive | inactive | inactive | inactive | inactive |  |  |  |  |  |
| CCCCCCCC/C=C\CCCCCCCC(=O)OCC | inactive | inactive | inactive | inactive | inactive | inactive | inactive |  | inactive |  |  |  |  |  |
| Nc1c(S(=O)(=O)O)cc(Br)c2c1C(=O)c1ccccc1C2=O |  | inactive | inactive | inactive | inactive | inactive | inactive |  |  | 58 µM (active) |  |  |  |  |
| C=CC(=C)CCCC(C)(C)OC(C)=O | inactive | inactive | inactive | inactive | inactive | inactive | inactive | inactive | inactive |  |  |  |  |  |
| CCO/C=C1\N=C(c2ccccc2)OC1=O | inactive | inactive |  |  | inactive | inactive | inactive | inactive | inactive |  |  |  |  |  |
| COC(=O)c1cccnc1 | inactive | inactive | inactive | inactive | inactive | inactive | inactive |  | inactive |  |  |  |  |  |
| CN(C)c1cccc(O)c1 | inactive |  |  | inactive | inactive | inactive | inactive |  | inactive |  |  |  |  |  |
| OC[C@H]1O[C@@H]2O[C@H]3[C@H](O)[C@@H](O)[C@@H](O[C@H]4[C@H](O)[C@@H](O)[C@@H](O[C@H]5[C@H](O)[C@@H](O)[C@@H](O[C@H]6[C@H](O)[C@@H](O)[C@@H](O[C@H]7[C@H](O)[C@@H](O)[C@@H](O[C@H]8[C@H](O)[C@@H](O)[C@@H](O[C@H]9[C@H](O)[C@@H](O)[C@@H](O[C@H]1[C@H](O)[C@H]2O)O[C@@H]9CO)O[C@@H]8CO)O[C@@H]7CO)O[C@@H]6CO)O[C@@H]5CO)O[C@@H]4CO)O[C@@H]3CO | inactive | inactive |  | inactive | inactive | inactive | inactive | inactive | inactive |  |  |  |  |  |
| COC(CC(C)CCCC(C)(C)O)OC (stereo not drawn) | inactive |  | inactive | inactive | inactive | inactive | inactive | inactive |  |  |  |  |  |  |
| COc1ccc(CCO)cc1 |  | inactive | inactive | inactive | inactive | inactive | inactive |  | inactive |  | 183 µM (active) |  |  |  |
| Nc1ccn([C@H]2CS[C@@H](CO)O2)c(=O)n1 | inactive | inactive | inactive | inactive | inactive | inactive | inactive | inactive | inactive |  |  |  |  |  |
| C=Cc1ccc(C)cc1 | inactive |  | inactive | inactive | inactive | inactive | inactive | inactive | inactive |  |  |  |  |  |
| c1ccc(CN(Cc2ccccc2)Cc2ccccc2)cc1 | inactive |  |  |  | inactive | inactive | inactive | inactive | inactive |  |  |  |  |  |
| CC(=O)C1(C)CC2=C(CCCC2(C)C)CC1C (stereo not drawn) | inactive |  | inactive | inactive | inactive |  | inactive |  |  | 160 µM (active) |  | 152 µM (active) | 134 µM (active) | 100 µM (active) |
| CC(Oc1cc(Cl)ccc1Cl)C(=O)O (stereo not drawn) | inactive |  | inactive | inactive | inactive | inactive | inactive | inactive | inactive |  |  |  |  |  |
| CCCCCCCC(=O)OCC(O)CO (stereo not drawn) | inactive | inactive |  | inactive | inactive | inactive | inactive | inactive | inactive |  |  |  |  |  |
| CCCOC(=O)c1c(Cl)c(Cl)c(Cl)c(Cl)c1C(=O)OCCC | inactive |  | inactive | inactive | inactive | inactive | inactive |  | inactive | 162 µM (active) |  | 62.1 µM (active) |  |  |
| CCc1ccc(O)cc1 | inactive | inactive | inactive | inactive | inactive | inactive | inactive | inactive | inactive |  |  |  |  |  |
| CS(=O)(=O)c1ccc(Cl)cc1 | inactive | inactive | inactive |  | inactive | inactive | inactive | inactive | inactive |  |  |  |  |  |
| Cc1ccc(OC(=O)c2ccccc2O)cc1 | inactive | inactive | inactive | inactive | inactive | inactive | inactive |  | inactive |  |  |  |  |  |
| CCCCCC(C)=O | inactive | inactive | inactive | inactive | inactive | inactive | inactive | inactive | inactive |  |  |  |  |  |
| CCCC(=O)OCCc1ccccc1 | inactive | inactive | inactive |  | inactive | inactive | inactive | inactive | inactive |  |  |  |  |  |
| O=C(c1ccccc1)C(O)c1ccccc1 (stereo not drawn) | inactive | inactive |  | inactive | inactive | inactive | inactive | inactive |  |  |  |  |  |  |
| CC(C)CCCCCCCCCCCCCCC(=O)O | inactive | inactive | inactive | inactive | inactive | inactive | inactive | inactive | inactive |  |  |  |  |  |
| BrCc1cccc(Oc2ccccc2)c1 | inactive | inactive |  |  | inactive | inactive | inactive | inactive |  |  |  |  |  |  |
| COCCOCCOCCO | inactive | inactive | inactive |  | inactive | inactive | inactive | inactive | inactive |  |  |  |  |  |
| COC(=O)C=C(C)CCC=C(C)C |  | inactive | inactive |  | inactive | inactive | inactive | inactive |  |  |  |  |  |  |
| O=C(O)c1cccnc1C(=O)O |  | inactive | inactive | inactive |  | inactive | inactive | inactive |  |  |  |  |  |  |
| COC(C)(C)CCO |  | inactive | inactive | inactive | inactive | inactive | inactive | inactive | inactive |  |  |  |  |  |
| C[C@@H]1CCN(C(=O)[C@H](CCCN=C(N)N)NS(=O)(=O)c2cccc3c2NC[C@H](C)C3)[C@@H](C(=O)O)C1 |  | inactive | inactive | inactive | inactive | inactive | inactive |  | inactive |  |  |  |  |  |
